# Laboratory results from paper PMC7862700, “An all-to-all approach to the identification of sequence-specific readers for epigenetic DNA modifications on cytosine”.
# Key:
# Assay in all cases: DAPPL (digital affinity profiling via proximity ligation, sequencing); 10 mM Tris-HCl pH 7.5, 50 mM NaCl, 1 mM DTT, 4% glycerol, room temperature, 30 min; GST-TFs on glutathione beads, 16-mer random dsDNA library, 0.1% formaldehyde crosslink after washing; high values mean tight binding
# HSF1 = HSF1 (Homo sapiens, UniProt Q00613 1-529); conditions: protein: recombinant; tags: N-terminal GST; chain copies: 3; dsDNA, one strand shown
# Sequence of HSF1 (Q00613 whole entry, the tested form may be a part): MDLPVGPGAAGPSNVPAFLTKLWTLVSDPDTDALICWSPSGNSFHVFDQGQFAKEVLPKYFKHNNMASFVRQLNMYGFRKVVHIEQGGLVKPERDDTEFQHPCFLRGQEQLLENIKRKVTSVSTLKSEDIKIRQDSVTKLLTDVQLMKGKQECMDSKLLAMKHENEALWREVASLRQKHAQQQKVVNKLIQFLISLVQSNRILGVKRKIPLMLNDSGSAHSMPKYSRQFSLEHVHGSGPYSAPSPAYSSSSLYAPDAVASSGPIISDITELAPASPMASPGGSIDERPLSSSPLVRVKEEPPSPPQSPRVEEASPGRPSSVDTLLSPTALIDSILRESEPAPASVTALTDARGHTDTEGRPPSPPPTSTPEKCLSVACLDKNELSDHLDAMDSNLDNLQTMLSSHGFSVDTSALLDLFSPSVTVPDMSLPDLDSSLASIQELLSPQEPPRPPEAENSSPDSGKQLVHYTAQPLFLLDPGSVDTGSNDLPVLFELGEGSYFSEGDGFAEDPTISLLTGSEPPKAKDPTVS
# In short: (§1)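 Binding signal is each hexamer's read frequency for a factor divided by its frequency in the tag-only sample. The factors were GST-fused human transcription factors from yeast, captured on glutathione beads, DNA-barcoded and pooled with that sample. Pools were incubated with 200 nmole of a random double-stranded 16-mer DNA library in Tris/NaCl/DTT/glycerol buffer at room temperature for 30 min, then washed, crosslinked with 0.1% formaldehyde, proximity-ligated with BsaI/T4 ligase (1 h, 37 °C), PCR-amplified and sequenced on an Illumina NextSeq500.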
# FLI1 = biological target: T1, FLI1 (Homo sapiens, UniProt Q01543 1-452); conditions: protein: recombinant; tags: N-terminal GST; dsDNA, one strand shown
# T1 sequence: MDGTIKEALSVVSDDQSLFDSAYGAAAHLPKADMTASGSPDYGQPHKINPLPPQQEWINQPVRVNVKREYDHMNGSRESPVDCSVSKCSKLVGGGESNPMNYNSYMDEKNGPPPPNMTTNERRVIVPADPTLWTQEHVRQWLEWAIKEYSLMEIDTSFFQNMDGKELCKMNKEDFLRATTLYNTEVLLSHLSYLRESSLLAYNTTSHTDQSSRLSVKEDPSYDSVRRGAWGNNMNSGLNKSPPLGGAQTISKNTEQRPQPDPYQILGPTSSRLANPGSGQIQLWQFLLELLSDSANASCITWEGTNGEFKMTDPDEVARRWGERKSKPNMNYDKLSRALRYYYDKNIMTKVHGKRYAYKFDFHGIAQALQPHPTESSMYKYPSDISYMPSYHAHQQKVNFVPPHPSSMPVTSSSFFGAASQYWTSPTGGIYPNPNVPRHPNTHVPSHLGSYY
# In short: as §1
# SPI1 = SPI1 (Homo sapiens, UniProt P17947 1-270); conditions: protein: recombinant; tags: N-terminal GST; dsDNA, one strand shown
# In short: as §1
# ELK3 = biological target: T2, ELK3 (Homo sapiens, UniProt P41970 1-407); conditions: protein: recombinant; tags: N-terminal GST; dsDNA, one strand shown
# T2 sequence: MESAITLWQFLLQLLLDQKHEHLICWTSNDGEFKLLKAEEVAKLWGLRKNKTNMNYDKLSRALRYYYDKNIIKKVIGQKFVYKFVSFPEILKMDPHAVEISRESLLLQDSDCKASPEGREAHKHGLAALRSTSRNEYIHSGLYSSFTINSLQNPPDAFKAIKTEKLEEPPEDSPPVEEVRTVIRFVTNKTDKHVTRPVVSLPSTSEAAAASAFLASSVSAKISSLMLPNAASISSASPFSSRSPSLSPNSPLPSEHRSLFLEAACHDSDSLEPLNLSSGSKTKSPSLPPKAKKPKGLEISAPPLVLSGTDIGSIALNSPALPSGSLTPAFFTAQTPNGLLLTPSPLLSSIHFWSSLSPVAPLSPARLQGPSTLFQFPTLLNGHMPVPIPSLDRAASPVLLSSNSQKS
# In short: as §1
# ELK4 = biological target: T3, ELK4 (Homo sapiens, UniProt P28324-2 1-405); conditions: protein: recombinant; tags: N-terminal GST; dsDNA, one strand shown
# T3 sequence: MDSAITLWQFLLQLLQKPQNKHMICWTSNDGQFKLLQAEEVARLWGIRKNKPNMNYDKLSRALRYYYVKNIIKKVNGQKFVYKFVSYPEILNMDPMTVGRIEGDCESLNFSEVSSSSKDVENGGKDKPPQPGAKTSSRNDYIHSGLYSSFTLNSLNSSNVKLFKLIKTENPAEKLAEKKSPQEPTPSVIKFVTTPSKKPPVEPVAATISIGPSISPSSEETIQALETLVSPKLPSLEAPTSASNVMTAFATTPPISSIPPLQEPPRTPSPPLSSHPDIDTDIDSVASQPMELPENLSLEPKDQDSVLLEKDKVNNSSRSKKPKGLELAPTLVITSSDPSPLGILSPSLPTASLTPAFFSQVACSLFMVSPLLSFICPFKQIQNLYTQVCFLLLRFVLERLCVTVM
# In short: as §1
# ETV3L = biological target: T4, ETV3L (Homo sapiens, UniProt Q6ZN32 1-361); conditions: protein: recombinant; tags: N-terminal GST; dsDNA, one strand shown
# T4 sequence: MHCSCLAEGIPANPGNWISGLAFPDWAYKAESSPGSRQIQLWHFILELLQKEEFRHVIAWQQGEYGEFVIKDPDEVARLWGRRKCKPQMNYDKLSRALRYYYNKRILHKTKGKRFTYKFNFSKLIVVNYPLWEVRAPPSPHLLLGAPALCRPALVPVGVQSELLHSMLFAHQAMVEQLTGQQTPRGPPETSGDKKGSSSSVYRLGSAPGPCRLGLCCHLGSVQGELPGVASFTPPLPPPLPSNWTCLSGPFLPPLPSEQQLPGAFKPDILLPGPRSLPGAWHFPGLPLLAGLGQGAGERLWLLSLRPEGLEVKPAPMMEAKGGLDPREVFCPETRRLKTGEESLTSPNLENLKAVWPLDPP
# In short: as §1
# ETV7 = biological target: T5, ETV7 (Homo sapiens, UniProt Q9Y603 1-341); conditions: protein: recombinant; tags: N-terminal GST; dsDNA, one strand shown
# T5 sequence: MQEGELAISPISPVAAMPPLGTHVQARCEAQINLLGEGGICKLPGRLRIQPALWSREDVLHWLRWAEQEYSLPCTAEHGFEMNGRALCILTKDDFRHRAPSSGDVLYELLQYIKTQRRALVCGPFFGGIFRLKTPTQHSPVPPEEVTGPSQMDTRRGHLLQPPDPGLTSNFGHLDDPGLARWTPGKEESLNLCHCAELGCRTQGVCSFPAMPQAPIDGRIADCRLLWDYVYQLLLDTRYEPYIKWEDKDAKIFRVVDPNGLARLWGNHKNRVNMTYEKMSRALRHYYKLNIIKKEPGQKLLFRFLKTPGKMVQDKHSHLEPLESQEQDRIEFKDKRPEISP
# In short: as §1
# ELF5 = biological target: T6, ELF5 (Homo sapiens, UniProt Q9UKW6-2 1-255); conditions: protein: recombinant; tags: N-terminal GST; dsDNA, one strand shown
# T6 sequence: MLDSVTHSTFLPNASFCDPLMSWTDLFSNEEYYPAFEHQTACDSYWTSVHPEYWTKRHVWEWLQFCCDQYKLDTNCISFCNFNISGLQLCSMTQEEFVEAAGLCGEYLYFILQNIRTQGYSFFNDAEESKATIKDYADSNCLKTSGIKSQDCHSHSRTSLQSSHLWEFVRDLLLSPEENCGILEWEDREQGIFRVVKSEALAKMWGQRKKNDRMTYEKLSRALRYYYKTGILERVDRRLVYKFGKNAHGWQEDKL
# In short: as §1
# ETV6 = ETV6 (Homo sapiens, UniProt P41212 1-452); conditions: protein: recombinant; tags: N-terminal GST; dsDNA, one strand shown
# Sequence of ETV6 (P41212 whole entry): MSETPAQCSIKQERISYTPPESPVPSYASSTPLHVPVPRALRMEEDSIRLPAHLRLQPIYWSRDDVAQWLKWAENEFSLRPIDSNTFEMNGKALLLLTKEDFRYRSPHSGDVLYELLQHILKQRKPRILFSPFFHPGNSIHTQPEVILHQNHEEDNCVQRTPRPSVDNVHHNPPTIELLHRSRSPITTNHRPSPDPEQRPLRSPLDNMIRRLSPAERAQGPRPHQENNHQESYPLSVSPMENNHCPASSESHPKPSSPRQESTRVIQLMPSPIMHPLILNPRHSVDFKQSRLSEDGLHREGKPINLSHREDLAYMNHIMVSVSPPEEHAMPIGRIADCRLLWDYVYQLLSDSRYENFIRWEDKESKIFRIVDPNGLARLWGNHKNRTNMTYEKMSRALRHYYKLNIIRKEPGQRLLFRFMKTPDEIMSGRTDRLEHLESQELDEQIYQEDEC
# In short: as §1
# GABPA = biological target: T7, GABPA (Homo sapiens, UniProt Q06546 1-454); conditions: protein: recombinant; tags: N-terminal GST; dsDNA, one strand shown
# T7 sequence: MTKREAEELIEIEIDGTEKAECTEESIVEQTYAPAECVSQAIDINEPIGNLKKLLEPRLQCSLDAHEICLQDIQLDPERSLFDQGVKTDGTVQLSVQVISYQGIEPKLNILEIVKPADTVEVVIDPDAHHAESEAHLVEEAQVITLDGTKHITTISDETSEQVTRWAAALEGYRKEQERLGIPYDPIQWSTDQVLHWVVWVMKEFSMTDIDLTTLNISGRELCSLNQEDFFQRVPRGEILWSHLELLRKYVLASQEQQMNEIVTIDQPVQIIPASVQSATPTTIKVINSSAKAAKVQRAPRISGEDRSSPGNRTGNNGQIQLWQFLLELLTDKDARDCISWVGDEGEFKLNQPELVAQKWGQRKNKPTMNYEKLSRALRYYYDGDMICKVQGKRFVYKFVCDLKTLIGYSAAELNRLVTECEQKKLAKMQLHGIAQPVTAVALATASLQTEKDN
# In short: as §1
# ELF1 = ELF1 (Homo sapiens, UniProt P32519 1-619); conditions: protein: recombinant; tags: N-terminal GST; dsDNA, one strand shown
# Sequence of ELF1 (P32519 whole entry): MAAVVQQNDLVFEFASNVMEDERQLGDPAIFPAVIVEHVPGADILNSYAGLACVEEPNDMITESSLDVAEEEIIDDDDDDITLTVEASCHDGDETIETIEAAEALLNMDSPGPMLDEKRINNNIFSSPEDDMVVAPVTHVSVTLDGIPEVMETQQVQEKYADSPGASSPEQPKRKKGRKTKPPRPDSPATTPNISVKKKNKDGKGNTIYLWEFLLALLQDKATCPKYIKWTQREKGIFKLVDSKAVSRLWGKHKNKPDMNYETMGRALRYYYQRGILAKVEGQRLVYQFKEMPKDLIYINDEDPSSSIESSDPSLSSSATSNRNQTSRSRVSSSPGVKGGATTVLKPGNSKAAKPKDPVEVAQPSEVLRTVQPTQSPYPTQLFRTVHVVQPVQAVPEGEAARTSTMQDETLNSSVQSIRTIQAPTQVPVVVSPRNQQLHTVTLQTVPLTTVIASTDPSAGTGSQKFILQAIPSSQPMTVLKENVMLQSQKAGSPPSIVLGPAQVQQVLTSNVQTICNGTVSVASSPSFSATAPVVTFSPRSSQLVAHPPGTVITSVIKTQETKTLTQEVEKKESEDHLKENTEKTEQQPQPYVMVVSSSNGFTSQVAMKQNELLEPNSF
# In short: as §1
# EHF = biological target: T8, EHF (Homo sapiens, UniProt Q9NZC4 1-300); conditions: protein: recombinant; tags: N-terminal GST; dsDNA, one strand shown
# T8 sequence: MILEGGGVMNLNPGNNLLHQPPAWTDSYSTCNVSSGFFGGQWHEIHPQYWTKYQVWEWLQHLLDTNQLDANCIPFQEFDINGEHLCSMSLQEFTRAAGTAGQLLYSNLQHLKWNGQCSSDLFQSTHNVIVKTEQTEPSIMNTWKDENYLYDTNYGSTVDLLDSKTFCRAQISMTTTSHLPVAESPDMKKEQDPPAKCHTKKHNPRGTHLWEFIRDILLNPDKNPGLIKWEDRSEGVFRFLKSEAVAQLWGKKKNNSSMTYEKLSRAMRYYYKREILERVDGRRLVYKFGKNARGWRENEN
# In short: as §1
# SPIB = SPIB (Homo sapiens, UniProt Q01892 1-262); conditions: protein: recombinant; tags: N-terminal GST; dsDNA, one strand shown
# Sequence of SPIB (Q01892 whole entry): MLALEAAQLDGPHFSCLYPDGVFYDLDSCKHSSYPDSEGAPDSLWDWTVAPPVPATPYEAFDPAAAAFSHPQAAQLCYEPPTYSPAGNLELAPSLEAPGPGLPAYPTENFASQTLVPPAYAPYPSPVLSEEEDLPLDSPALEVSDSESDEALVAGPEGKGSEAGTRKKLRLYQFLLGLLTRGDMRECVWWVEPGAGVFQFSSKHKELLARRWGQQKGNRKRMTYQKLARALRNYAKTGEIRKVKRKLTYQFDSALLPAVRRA
# In short: as §1
# SPIC = biological target: T9, SPIC (Homo sapiens, UniProt Q8N5J4 1-248); conditions: protein: recombinant; tags: N-terminal GST; dsDNA, one strand shown
# T9 sequence: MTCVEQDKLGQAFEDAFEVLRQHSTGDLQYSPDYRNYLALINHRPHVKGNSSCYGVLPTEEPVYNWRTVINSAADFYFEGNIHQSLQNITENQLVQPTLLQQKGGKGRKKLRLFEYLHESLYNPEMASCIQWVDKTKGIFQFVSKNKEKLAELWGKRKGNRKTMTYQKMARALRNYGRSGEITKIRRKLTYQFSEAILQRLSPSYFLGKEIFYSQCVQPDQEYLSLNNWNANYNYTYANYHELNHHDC
# In short: as §1
# ELF4 = ELF4 (Homo sapiens, UniProt Q99607 1-663); conditions: protein: recombinant; tags: N-terminal GST; dsDNA, one strand shown
# Sequence of ELF4 (Q99607 whole entry): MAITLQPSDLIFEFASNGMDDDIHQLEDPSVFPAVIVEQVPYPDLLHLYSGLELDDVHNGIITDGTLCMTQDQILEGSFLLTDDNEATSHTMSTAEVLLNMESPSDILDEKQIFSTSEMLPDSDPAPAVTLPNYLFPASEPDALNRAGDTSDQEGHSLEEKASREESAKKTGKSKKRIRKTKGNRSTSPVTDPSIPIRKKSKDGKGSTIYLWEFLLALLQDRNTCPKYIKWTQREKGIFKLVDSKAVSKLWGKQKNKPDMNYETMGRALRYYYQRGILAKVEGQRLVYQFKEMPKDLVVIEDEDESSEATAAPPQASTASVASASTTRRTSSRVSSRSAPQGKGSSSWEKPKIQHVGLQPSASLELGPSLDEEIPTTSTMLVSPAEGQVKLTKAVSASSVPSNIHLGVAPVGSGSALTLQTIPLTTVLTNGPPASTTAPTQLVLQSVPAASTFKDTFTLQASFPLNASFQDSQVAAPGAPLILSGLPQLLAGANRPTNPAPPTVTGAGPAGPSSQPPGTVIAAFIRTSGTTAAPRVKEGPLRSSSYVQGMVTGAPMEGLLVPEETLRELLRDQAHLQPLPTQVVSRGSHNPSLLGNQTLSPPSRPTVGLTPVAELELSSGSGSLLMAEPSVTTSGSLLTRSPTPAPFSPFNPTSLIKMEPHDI
# In short: as §1
# ETV2 = biological target: T10, ETV2 (Homo sapiens, UniProt O00321 1-342); conditions: protein: recombinant; tags: N-terminal GST; dsDNA, one strand shown
# T10 sequence: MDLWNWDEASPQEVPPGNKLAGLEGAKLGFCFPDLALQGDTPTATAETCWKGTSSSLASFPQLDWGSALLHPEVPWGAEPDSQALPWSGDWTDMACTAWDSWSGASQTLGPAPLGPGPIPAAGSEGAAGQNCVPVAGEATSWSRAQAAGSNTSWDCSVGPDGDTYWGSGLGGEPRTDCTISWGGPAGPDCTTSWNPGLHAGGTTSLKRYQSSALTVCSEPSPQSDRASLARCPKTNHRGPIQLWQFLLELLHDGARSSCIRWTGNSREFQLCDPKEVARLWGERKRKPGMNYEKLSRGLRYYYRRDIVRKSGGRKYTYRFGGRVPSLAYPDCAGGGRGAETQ
# In short: as §1
# CRX = CRX (Homo sapiens, UniProt O43186 1-299); conditions: protein: recombinant; tags: N-terminal GST; dsDNA, one strand shown
# Sequence of CRX (O43186 whole entry): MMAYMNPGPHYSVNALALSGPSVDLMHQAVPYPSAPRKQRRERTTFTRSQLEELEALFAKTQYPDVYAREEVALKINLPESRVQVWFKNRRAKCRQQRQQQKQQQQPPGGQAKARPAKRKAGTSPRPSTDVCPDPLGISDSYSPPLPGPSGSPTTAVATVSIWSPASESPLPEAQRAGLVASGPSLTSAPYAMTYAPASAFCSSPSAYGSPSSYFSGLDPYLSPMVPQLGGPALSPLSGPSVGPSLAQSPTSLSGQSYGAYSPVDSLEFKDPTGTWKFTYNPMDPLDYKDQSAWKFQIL
# In short: as §1
# ETV1 = ETV1 (Homo sapiens, UniProt P50549 1-477); conditions: protein: recombinant; tags: N-terminal GST; dsDNA, one strand shown
# Sequence of ETV1 (P50549 whole entry): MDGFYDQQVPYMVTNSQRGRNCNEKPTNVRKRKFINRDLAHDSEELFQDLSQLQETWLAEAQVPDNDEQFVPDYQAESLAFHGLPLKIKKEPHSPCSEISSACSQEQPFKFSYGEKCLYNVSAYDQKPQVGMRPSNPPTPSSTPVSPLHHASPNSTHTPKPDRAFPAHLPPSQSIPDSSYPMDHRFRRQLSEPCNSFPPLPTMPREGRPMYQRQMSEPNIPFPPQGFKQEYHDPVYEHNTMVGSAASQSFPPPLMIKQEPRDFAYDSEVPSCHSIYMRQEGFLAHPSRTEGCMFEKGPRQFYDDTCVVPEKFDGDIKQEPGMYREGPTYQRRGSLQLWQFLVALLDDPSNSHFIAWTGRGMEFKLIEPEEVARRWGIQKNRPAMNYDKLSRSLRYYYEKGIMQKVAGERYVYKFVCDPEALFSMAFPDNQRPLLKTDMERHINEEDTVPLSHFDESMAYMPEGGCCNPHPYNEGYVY
# In short: as §1
# ERF = biological target: T11, ERF (Homo sapiens, UniProt P50548 1-548); conditions: protein: recombinant; tags: N-terminal GST; dsDNA, one strand shown
# T11 sequence: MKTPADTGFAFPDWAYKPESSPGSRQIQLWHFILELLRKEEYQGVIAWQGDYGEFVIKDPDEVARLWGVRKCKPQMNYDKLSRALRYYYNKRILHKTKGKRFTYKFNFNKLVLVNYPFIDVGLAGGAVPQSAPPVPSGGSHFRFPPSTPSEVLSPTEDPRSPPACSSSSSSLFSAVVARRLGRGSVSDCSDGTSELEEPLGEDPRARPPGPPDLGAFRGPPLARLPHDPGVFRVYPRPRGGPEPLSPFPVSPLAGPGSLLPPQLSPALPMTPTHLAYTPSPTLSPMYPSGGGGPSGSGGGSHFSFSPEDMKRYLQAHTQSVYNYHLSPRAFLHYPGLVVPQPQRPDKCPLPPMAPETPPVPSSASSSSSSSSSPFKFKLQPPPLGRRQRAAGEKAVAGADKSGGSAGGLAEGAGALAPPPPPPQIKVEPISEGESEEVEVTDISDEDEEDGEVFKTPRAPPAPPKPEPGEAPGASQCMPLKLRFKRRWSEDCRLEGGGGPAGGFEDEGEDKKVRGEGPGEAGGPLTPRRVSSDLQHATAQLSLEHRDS
# In short: as §1
sequence,measurement,setting,value
ATCGAG,binding signal,HSF1,"1.49 fold enrichment (6-mer frequency, TF over GST control)"
AGTTGC,binding signal,FLI1,"1.04 fold enrichment (6-mer frequency, TF over GST control)"
same,binding signal,SPI1,"1.07 fold enrichment (6-mer frequency, TF over GST control)"
same,binding signal,ELK3,"1.03 fold enrichment (6-mer frequency, TF over GST control)"
same,binding signal,ELK4,"1.02 fold enrichment (6-mer frequency, TF over GST control)"
same,binding signal,ETV3L,"1.01 fold enrichment (6-mer frequency, TF over GST control)"
same,binding signal,ETV7,"1.11 fold enrichment (6-mer frequency, TF over GST control)"
same,binding signal,ELF5,"1.02 fold enrichment (6-mer frequency, TF over GST control)"
same,binding signal,ETV6,"1.03 fold enrichment (6-mer frequency, TF over GST control)"
TTAGCC,binding signal,GABPA,"1.01 fold enrichment (6-mer frequency, TF over GST control)"
same,binding signal,ELF1,"1.06 fold enrichment (6-mer frequency, TF over GST control)"
same,binding signal,EHF,"1.03 fold enrichment (6-mer frequency, TF over GST control)"
same,binding signal,SPIB,"1 fold enrichment (6-mer frequency, TF over GST control)"
same,binding signal,ELK3,"1.02 fold enrichment (6-mer frequency, TF over GST control)"
same,binding signal,HSF1,"1.45 fold enrichment (6-mer frequency, TF over GST control)"
same,binding signal,SPIC,"1.04 fold enrichment (6-mer frequency, TF over GST control)"
same,binding signal,ELF4,"1.01 fold enrichment (6-mer frequency, TF over GST control)"
same,binding signal,ETV2,"1.06 fold enrichment (6-mer frequency, TF over GST control)"
same,binding signal,CRX,"2.22 fold enrichment (6-mer frequency, TF over GST control)"
same,binding signal,ETV1,"1.02 fold enrichment (6-mer frequency, TF over GST control)"
same,binding signal,ERF,"1.07 fold enrichment (6-mer frequency, TF over GST control)"
